Measured values from PubChem BioAssay (NCI).
The panel holds about 83,000 compounds, 20% with a hit somewhere; the sample as a whole holds those more often.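 96-well plates, one dose, 48 hours. Percent growth reported; active if below 10.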 Unmarked numbers belong to inactive results. Calls of active or inactive are those of the source.

Test system: OVCAR-8 ovarian
Assay: NCI-60 one-dose screen, 48 h (100 = growth as untreated, 0 = no growth, -100 = all killed)
Settings: 10 µM unless noted

Structure (SMILES) | growth
CC1=C(C(=O)Nc2ccccc2)C(c2cccc3ccccc23)n2c(nc3ccccc32)N1 (configuration not stated) | -0.819% (active)
COc1ccc(NC(=O)CSc2nnc(-c3ccc(-c4nc5ccccc5[nH]4)cc3)o2)cc1 | -24.6% (active)
COc1cc2cc(C(=O)N3C[C@@H](CCl)c4c3cc(OC(=O)N(C)CCSSCCN3CCOCC3)c3ccccc43)[nH]c2c(OC)c1OC | -41.4% (active)
CC(=O)C[n+]1cccc2c3ccccc3ccc21 | 81.5%
CC[C@]12C=CCN3CC[C@]4(C(=C(C(=O)OC)C1)Nc1cc(OC)c([C@@H]5[C@H]6O[C@H]6[C@@]6(CC)CC(C(=O)OC)=C7Nc8cc(O)ccc8[C@@]78CCN5[C@@H]68)cc14)[C@@H]32 | 27.6%
Cc1ccccc1Nc1nnc(-c2c[nH]c3ccccc23)o1 | 18.9%
COc1cncc(-c2ccc3ncnc(N4CCc5ccc(Cl)cc54)c3c2)c1 | 39.4%
Clc1ccc2c(NCCNC34CC5CC(CC(C5)C3)C4)ccnc2c1 | -63.4% (active)
Cn1cc(-c2cc(N)n3nc(-c4c[nH]c5ccccc45)cc3n2)c2cc(Br)ccc21 | -63.7% (active)
Cc1nn(-c2ccccc2)c2nc(C)n(CC(=O)N/N=C/c3cccc([N+](=O)[O-])c3)c(=O)c12 | 98.5%
Cc1ccc(S(=O)(=O)Nc2ccc(-c3ccc4c(c3)NC(=O)/C4=C\c3ccc[nH]3)cc2)cc1 | 86.7%
O=C1c2cccc3c(N4CCN(c5ccccc5)CC4)ccc(c23)C(=O)N1c1cccc(-c2nn(-c3ccccc3)cc2-c2nc3ccccc3s2)c1 | 106%
COc1ccc(-c2cc(-c3cc(C(C)C)c(O)cc3C)nn2-c2ccc(S(N)(=O)=O)cc2)cc1 | 24.5%
Clc1ccc(-c2nc3c4c(-c5ccccc5)c(-c5ccccc5)n(Cc5ccccc5)c4ncn3n2)cc1 | 11.6%
Cc1ccc(-c2cc(C(=O)N=Nc3c(O)[nH]c4ccc(F)cc34)c3ccccc3n2)cc1 | 16.8%
COc1ccc(/C=C/c2nc3ccccc3n3c(-c4cccc([N+](=O)[O-])c4)nnc23)cc1 | -43.6% (active)
O=C(c1ccc(O)cc1)C1[C@H](c2ccc(Cl)cc2)[C@@H](c2ccccc2)NC12C(=O)Nc1ccccc12 (some centres not stated) | 12.5%
N#C/C(=C1/C(=O)Nc2ccccc21)c1nnc(NC(=O)c2ccc(-n3c(=O)[nH]c4ccccc4c3=O)cc2)s1 | 40.2%
CN(C(=O)CN1C(=O)/C(=C/c2ccco2)SC1=S)C1CCS(=O)(=O)C1 (configuration not stated) | 96%

Structure (SMILES) | growth
COc1c2c(cc3c1C(CCc1ccccc1)N(C)CC3)OCO2 (configuration not stated) | 16.9%
COc1cc(C2CC(c3ccc(F)cc3)=Nc3c(N)nc(N)nc3N2)ccc1Oc1nc(Nc2ccc(F)cc2)nc(N(C)C)n1 (configuration not stated) | 63%
CC(C)C[C@H](NC(=O)CNC(=O)C[C@H]1O[C@@H]2OC3(C)CC[C@H]4[C@H](C)CC[C@@H]([C@H]1C)[C@@]24O3)B(O)O | 4.17% (active)
Cc1[nH]nc2ccc3nc(-c4cnn(CCO)c4)c4c(c3c12)CCCC4 | 48.7%
CCCN(CCC)S(=O)(=O)c1ccc(C(=O)O)cc1.CCCN(CCC)S(=O)(=O)c1ccc(C(=O)O)cc1.[Cl][Pt+2][Cl].[NH2-].[NH2-] | 39.7%
COc1ccc(N=Nc2c(N)nn3c(-c4ccc5c(c4)C=S=C5)ccnc23)cc1 | 28.8%
O=C(NNC(=O)c1ccc(OCc2nc3ccc(Cl)cc3[nH]2)cc1)Nc1ccc(Cl)c(Cl)c1 | 24%
Cc1nc(Nc2ccccn2)sc1C1=NNC(c2ccccc2F)C1 (configuration not stated) | 68%
COc1ccc(-c2nc3ccccc3n2CC(=O)N=Nc2c(O)[nH]c3ccc(Br)cc23)cc1 | 71.1%
CC[C@]12C=CCN3CC[C@@]4(c5ccc(OC)cc5N(C)[C@H]4[C@@](O)(C(=O)OC)[C@@H]1OC(=O)CCC[P+](c1ccc(OC)cc1)(c1ccc(OC)cc1)c1ccc(OC)cc1)[C@@H]32 | -86.2% (active)
COc1ccc(-c2cc(C(=O)N=Nc3c(O)[nH]c4ccc(Cl)cc34)c3ccccc3n2)cc1OC | 110%
Fc1ccc(Nc2nnc(-c3c[nH]c4ccccc34)o2)cc1 | 85.5%
O=C(NN1C(=O)/C(=C/C=C/c2ccc([N+](=O)[O-])o2)SC1=S)c1ccc(O)cc1 | -70.9% (active)
Cc1cccc(-c2ccccc2Oc2ccc3nnc(Cl)n3n2)c1 | 104%
C[C@H](NC(=O)c1ccc2c(-c3ccc(C(F)(F)F)cc3)cccc2c1)c1ccccn1 | 44.7%
Cc1ccc(C(=O)Nc2cc(-c3ccccc3)cc(C(F)(F)F)c2)cc1C#Cc1cnc2cccnn12 | 75.3%
O=[N+]([O-])c1cccc(-c2nnc3c(/C=C/c4ccc(F)cc4)nc4ccccc4n23)c1 | 85.2%
O=C1Nc2cc(-c3ccc(NS(=O)(=O)c4ccc(C(F)(F)F)cc4)cc3)ccc2/C1=C/c1ccc[nH]1 | 57%
